The structures appear in SMILES notation. Several values for one entry are separate records, joined by “and”; a condition that tells them apart may be missing. Identical values can stand only once. Records with an inconclusive call do not appear. Where a structure was tested more than once in an assay, its records may differ in their call. Activity calls are given as the source filed them. Rule for the calls, unless noted: active = hit-call score of the fitted dose curve at least 0.9, where 1 is the maximum; inactive = score below 0.9.

Read-out in assay [1]: Collagen I, COL1A1 (gene 1277)
Put plainly: BSK_MyoF_CollagenI: BioMAP Diversity Plus: MyoF Assay for Collagen I Biomarker Activity (AID 2284238). The note with it: primary human lung fibroblasts. The method in brief: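 Collagen I levels measured by ELISA on human lung fibroblast cultures 24 h post-dosing, with curve fitting in the positive direction relative to DMSO; SRB staining of parallel wells marked cytotoxicity.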

Read-out in assay [2]: Collagen III, COL3A1 (gene 1281)
Description: BSK_MyoF_CollagenIII: BioMAP Diversity Plus: MyoF Assay for Collagen III Biomarker Activity (AID 2284239). The note with it: primary human lung fibroblasts. A digest of the protocol: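 Collagen III biomarker quantified by ELISA in human lung fibroblast cultures 24 h after dosing. Activity fitted in the positive direction against DMSO as baseline.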

Assay [3] in a line: CCTE_Mundy_HCI_hNP1_Casp3_7: CCTE's Caspase-Glo 3/7 Assay in human neuroprogenitor cells for Apoptosis, Mundy Lab (AID 2284240). The method in brief:
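Neuroepithelial-lineage stem cells from WA09 embryonic cells were treated with chemicals after 40–44 h of culture. Twenty-four hours later, caspase-3/7 activation was detected luminescently after a 30 min room-temperature reagent step, with DMSO as baseline.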

Assay [4] is described as follows: CCTE_Mundy_HCI_hNP1_CellTiter: CCTE's Cell Titer-Glo 2 Assay in human neuroprogenitor cells for Viability, Mundy Lab (AID 2284241; active = hit-call score of the fitted dose curve at least 0.9, where 1 is the maximum). A digest of the protocol: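 Measures ATP content in human neural progenitors derived from WA09 embryonic cells. Read-out at 26.5 hours after dosing, with DMSO serving as the negative control and baseline.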
(In general: In ATP-based viability assays light output follows the ATP content of the culture.)

Read-out in assay [5]: Interleukin 17F (IL17F), IL17F (gene 112744)
Description: BSK_BT_xIL17F: BioMAP Diversity Plus: BT Assay for Interleukin 17F (IL17F) Biomarker Activity (AID 2284243). The note with it: primary human B cells with PBMC. A digest of the protocol: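 Human B cells co-cultured with PBMC; secreted IL-17F quantified by LumineX xMAP 24 hours after chemical dosing. Activity fitted in the positive direction against DMSO negative control as baseline.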

Read-out in assay [6]: Actin alpha 1 (ACTA1), ACTA1 (gene 58)
Put plainly: BSK_MyoF_ACTA1: BioMAP Diversity Plus: MyoF Assay for Actin alpha 1 (ACTA1) Biomarker Activity (AID 2284244). The note with it: primary human lung fibroblasts. A digest of the protocol: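 ELISA read-out of a-SMA in primary human lung fibroblast cultures, 24 h post-dosing. Activity scored in the positive direction versus DMSO baseline.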

Read-out in assay [7]: Interleukin 2 (IL2), IL2 (gene 3558)
Put plainly: BSK_BT_xIL2: BioMAP Diversity Plus: BT Assay for Interleukin 2 (IL2) Biomarker Activity (AID 2284245). The note with it: primary human B cells with PBMC. A digest of the protocol: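 Readout: supernatant IL-2 via Luminex xMAP after 24 h chemical dosing of a B cell/PBMC primary human co-culture. DMSO serves as negative control and baseline; increases in signal were fitted.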

Read-out in assay [8]: Basic fibroblast growth factor (bFGF), FGF2 (gene 2247)
Description: BSK_MyoF_bFGF: BioMAP Diversity Plus: MyoF Assay for Basic fibroblast growth factor (bFGF) Biomarker Activity (AID 2284246). The note with it: primary human lung fibroblasts. The method in brief:
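Primary human lung fibroblast culture, 24 h compound exposure; ELISA read-out of bFGF. Positive-direction fit vs DMSO baseline. Cytotoxicity: SRB stain (0.1% SRB, 10% TCA fixation, 560 nm) in parallel wells.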

Read-out in assay [9]: Collagen IV, COL4A1 (gene 1282)
Description: BSK_MyoF_CollagenIV: BioMAP Diversity Plus: MyoF Assay for Collagen IV Biomarker Activity (AID 2284247). The note with it: primary human lung fibroblasts. A digest of the protocol: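 ELISA read-out of Collagen IV in lung fibroblast cultures, 24 h post-dosing; gain of signal relative to DMSO vehicle baseline defines activity.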

Read-out in assay [10]: Monokine induced gamma interferon (MIG), CXCL9 (gene 4283)
Description: BSK_KF3CT_MIG: BioMAP Diversity Plus: KF3CT Assay for Monokine induced gamma interferon (MIG) Biomarker Activity (AID 2284248). The note with it: primary human keratinocytes with fibroblasts. A digest of the protocol: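 Parallel cultures were stained with SRB (560 nm) to check cytotoxicity. MIG was quantified by ELISA in a primary human skin keratinocyte/fibroblast co-culture 24 h post-dosing, with gain of signal fitted relative to DMSO.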

Read-out in assay [11]: Vascular cell adhesion molecule 1 (VCAM1), VCAM1 (gene 7412)
Put plainly: BSK_BF4T_VCAM1: BioMAP Diversity Plus: BF4T Assay for Vascular cell adhesion molecule 1 (VCAM1) Biomarker Activity (AID 2284249). The note with it: primary human bronchial epithelial cells with fibroblasts. A digest of the protocol: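 Cell-surface VCAM-1 quantified by ELISA after 24 h chemical exposure of human bronchial epithelial/dermal fibroblast co-cultures, with SRB staining in parallel wells for cytotoxicity; DMSO baseline, positive-direction fitting.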

Read-out in assay [12]: Collagen I, COL1A1 (gene 1277)
Put plainly: BSK_hDFCGF_CollagenI: BioMAP Diversity Plus: hDFCGF Assay for Collagen I Biomarker Activity (AID 2284250). The note with it: primary human foreskin fibroblasts. A digest of the protocol: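 ELISA read-out of Collagen I in human dermal foreskin fibroblast cultures, 24 h after dosing. Gain of signal versus DMSO vehicle defines activity.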

Read-out in assay [13]: Interferon-inducible T-cell alpha chemoattractant (ITAC), CXCL11 (gene 6373)
Description: BSK_hDFCGF_ITAC: BioMAP Diversity Plus: hDFCGF Assay for Interferon-inducible T-cell alpha chemoattractant (ITAC) Biomarker Activity (AID 2284251). The note with it: primary human foreskin fibroblasts. The method in brief: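 Chemical dosing of primary human foreskin fibroblast cultures preceded ELISA measurement of I-TAC at 24 h. Response was analysed in the positive direction using DMSO as baseline, while parallel SRB staining measured cytotoxicity.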

Read-out in assay [14]: Plasminogen activator inhibitor-1 (PAI1), SERPINE1 (gene 5054)
Description: BSK_KF3CT_PAI1: BioMAP Diversity Plus: KF3CT Assay for Plasminogen activator inhibitor-1 (PAI1) Biomarker Activity (AID 2284252). The note with it: primary human keratinocytes with fibroblasts. The method in brief: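 Keratinocyte + dermal fibroblast co-culture (human primary); 24 h post-dose; PAI-1 by ELISA; gain-of-signal fit vs DMSO control.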

Read-out in assay [15]: Monocyte Chemoattractant Protein-1 (MCP1), CCL2 (gene 6347)
Description: BSK_IMphg_MCP1: BioMAP Diversity Plus: IMphg Assay for Monocyte Chemoattractant Protein-1 (MCP1) Biomarker Activity (AID 2284253). The note with it: primary human endothelial cells with macrophages. The method in brief:
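ELISA readout of MCP-1 at 24 hours in IMphg co-cultures of venular endothelial cells and macrophages, normalised to DMSO; parallel cultures stained with sulforhodamine B for overt cytotoxicity.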

Read-out in assay [16]: Interleukin-8 (IL8), CXCL8 (gene 3576)
Put plainly: BSK_KF3CT_IL8: BioMAP Diversity Plus: KF3CT Assay for Interleukin-8 (IL8) Biomarker Activity (AID 2284254). The note with it: primary human keratinocytes with fibroblasts. A digest of the protocol: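 IL-8 by ELISA in primary human skin co-culture (keratinocytes plus fibroblasts) 24 h post-dose, DMSO as baseline. Cytotoxicity assessed in parallel by sulforhodamine B total-protein staining.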

Read-out in assay [17]: Macrophage Inflammatory Protein-1 Alpha (MIP1a), CCL3 (gene 6348)
Put plainly: BSK_IMphg_MIP1a: BioMAP Diversity Plus: IMphg Assay for Macrophage Inflammatory Protein-1 Alpha (MIP1a) Biomarker Activity (AID 2284255). The note with it: primary human endothelial cells with macrophages. The method in brief:
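MIP-1a protein levels were quantified by ELISA after 24 h treatment of human endothelial cell–macrophage co-cultures, compared with DMSO. Parallel cultures were fixed with TCA and stained with 0.1% SRB to gauge overt cytotoxicity.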

Read-out in assay [18]: Plasminogen activator inhibitor-1 (PAI1), SERPINE1 (gene 5054)
Description: BSK_MyoF_PAI1: BioMAP Diversity Plus: MyoF Assay for Plasminogen activator inhibitor-1 (PAI1) Biomarker Activity (AID 2284256).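 For outcome: PAI-1 protein level measured by ELISA in fibroblast cultures; PAI-1 read 24 h after compound addition.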 The note with it: primary human lung fibroblasts. A digest of the protocol: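 Human lung fibroblasts (MyoF system) were exposed to test chemicals for 24 h, then PAI-1 was quantified by ELISA. Activity was fitted in the positive (signal-gain) direction relative to DMSO vehicle as baseline.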

Read-out in assay [19]: CD69, CD69 (gene 969)
Description: BSK_IMphg_CD69: BioMAP Diversity Plus: IMphg Assay for CD69 Biomarker Activity (AID 2284257). The note with it: primary human endothelial cells with macrophages. A digest of the protocol:
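Readout is ELISA for CD69 in primary human venular endothelial cell/macrophage co-culture, taken at 24 h post-dosing. SRB staining of parallel cultures gauged overt cytotoxicity; signal increase versus DMSO defined activity.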

For orientation: AC50 means the concentration giving half of the maximal activity seen. For `OCCC(F)(F)C(F)(F)C(F)(F)C(F)(F)C(F)(F)C(F)(F)C(F)(F)C(F)(F)F`, the AC50 in [1] is 19.8 µM (active) and 17.2 µM (active); in [2], 14.5 µM (active) and 10 µM (active); in [5] it was 22.9 µM (active) and 36.3 µM (active); in assay [6] it was 14.6 µM (active) and 15.1 µM (active); in [7] it was 23.6 µM (active) and 28.4 µM (active); in assay [8] it was 17.4 µM (active) and 10.7 µM (active). For the same compound, the AC50 in assay [10] was 21.4 µM (active) and 23.7 µM (active); in assay [11], 8.57 µM (active) and 8 µM (active); in [12] it was 17.8 µM (active); in assay [13], 12.4 µM (active); in assay [14], 15.1 µM (active) and 15.7 µM (active); in assay [15] it was 49.6 µM (active) and 45.9 µM (active). For the same compound, the AC50 in [18] was 17.1 µM (active) and 11.1 µM (active); in [19], 30 µM (active) and 7.45 µM (active). Further, the compound was classed as inactive in [3], in [4], in assay [9], in assay [12], in [16] and in [17].

As to `C=C(C)C(=O)OCCC(F)(F)C(F)(F)C(F)(F)C(F)(F)C(F)(F)C(F)(F)F`, the result in [1], in assay [2], in assay [3], in assay [4], in assay [5] and in assay [6] was inactive. The outcome in assay [7], in assay [8], in assay [9], in [10], in assay [11] and in [12] was inactive. For the same compound, the outcome in assay [13], in [14], in assay [15], in assay [16], in [17] and in assay [18] was inactive. Besides, the outcome in assay [19] was inactive.

On to `NCC(F)(F)C(F)(F)C(F)(F)C(F)(F)C(F)(F)C(F)(F)C(F)(F)F`, for which the outcome in assay [1], in assay [2], in [5], in [6], in assay [7] and in assay [8] was inactive. Further, the outcome in assay [9], in assay [10], in [11], in assay [12], in [13] and in assay [14] was inactive. The result in [15], in [16], in assay [17], in assay [18] and in assay [19] was inactive. For the same compound, the concentration at half-maximal activity (AC50) in [13] was 12.1 µM (active); in assay [16], 13.5 µM (active).

In the case of `CCCCCCCCCCCCCC[N+](C)(C)C`, the AC50 in assay [1] was 1.5 µM (active); in [2], 1.85 µM (active); in assay [5], 2.26 µM (active); in assay [6], 2.31 µM (active); in [7] it was 1.67 µM (active); in assay [8] it was 4.65 µM (active). Besides, the AC50 in assay [9] is 5.43 µM (active); in assay [18] it was 3.69 µM (active).

Source of the values: PubChem BioAssay (EPA / NIEHS).
